What all share (test): log2 fold change, soluble protein after heating vs DMSO (PISA); higher = thermal stabilisation; K562 cells, 10 uM, 30 min; active = over 0.2 and 3.5 SD of the protein, either way, in both replicates (recomputed)
Compound in test [1]: C1=CC=C(C=C1)[C@H](COC2=CC3=C(C=C2)NC(=O)N3)NC(=O)C4=CC=CN(C4=O)CC5=CC(=C(C=C5)F)F
In a few lines: (§1)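 Quantification of soluble protein used TMTpro 16plex LC-MS/MS, with channel sums equalised. Samples were the supernatant after 21,000xg for 90 min of pooled aliquots from K562 cells (2×10^6 cells/mL) treated with 10 μM compound for 30 min, heated for 3 min over 48°C-58°C, and extracted in PBS with 0.5% NP-40 at 4°C. Values, from duplicates, describe thermal stability against control samples on a log2 fold-change scale.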

Compound in test [2]: CC1=C(SC2=C1C(=N[C@H](C3=NN=C(N32)C)CC(=O)N)C4=CC=C(C=C4)Cl)C
In a few lines:
as §1

Compound in test [3]: CC1=C2C(=CC=C1)N=C(N(C2=O)C3=CC=CC=C3C)CN4C=NC5=C(N=CN=C54)N
In short, it runs like this: as §1

Compound in test [4]: Cc1sc2c(c1C)C(c1ccc(Cl)cc1)=N[C@@H](CC(=O)OC(C)(C)C)c1nnc(C)n1-2
In short, it runs like this:
as §1

Compound in test [5]: c1ccc([C@@H]2C[C@H]2NC2CCNCC2)cc1
In short, it runs like this: as §1

About 7,900 targets were measured; listed, in parts, are those with a hit and a random draw of the rest. About 0.6% of all pairs of compound and target were hits. Unmarked numbers belong to inactive results.

Sequence of UniProt Q15910 (Q15910 whole entry, looked up): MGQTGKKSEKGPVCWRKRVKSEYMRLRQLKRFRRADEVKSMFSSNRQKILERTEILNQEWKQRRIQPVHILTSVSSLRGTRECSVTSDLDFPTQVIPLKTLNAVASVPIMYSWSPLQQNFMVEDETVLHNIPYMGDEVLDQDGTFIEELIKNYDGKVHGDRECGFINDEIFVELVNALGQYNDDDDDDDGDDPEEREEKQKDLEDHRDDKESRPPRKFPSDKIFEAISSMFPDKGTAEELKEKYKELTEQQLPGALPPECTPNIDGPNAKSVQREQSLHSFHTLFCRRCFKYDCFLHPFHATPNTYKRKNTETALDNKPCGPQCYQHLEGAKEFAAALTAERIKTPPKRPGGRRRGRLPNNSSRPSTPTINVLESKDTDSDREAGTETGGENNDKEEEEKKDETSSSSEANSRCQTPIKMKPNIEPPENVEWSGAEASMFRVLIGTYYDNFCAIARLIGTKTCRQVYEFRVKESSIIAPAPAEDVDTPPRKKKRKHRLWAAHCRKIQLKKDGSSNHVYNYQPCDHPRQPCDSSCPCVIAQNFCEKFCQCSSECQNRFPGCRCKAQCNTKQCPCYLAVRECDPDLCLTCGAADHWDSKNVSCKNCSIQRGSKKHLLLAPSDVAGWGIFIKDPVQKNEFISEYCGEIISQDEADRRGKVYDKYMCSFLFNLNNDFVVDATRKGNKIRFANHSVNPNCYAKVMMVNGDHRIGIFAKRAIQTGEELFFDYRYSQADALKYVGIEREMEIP
Sequence of UniProt Q86YN1 (Q86YN1 whole entry, looked up): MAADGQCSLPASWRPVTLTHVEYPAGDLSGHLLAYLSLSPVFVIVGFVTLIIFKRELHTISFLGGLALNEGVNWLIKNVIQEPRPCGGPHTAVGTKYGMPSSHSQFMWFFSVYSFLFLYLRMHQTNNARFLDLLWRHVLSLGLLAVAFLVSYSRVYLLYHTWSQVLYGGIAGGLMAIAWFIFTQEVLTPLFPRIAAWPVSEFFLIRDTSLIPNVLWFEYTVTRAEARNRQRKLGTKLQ
Sequence of UniProt Q9UBQ6 (Q9UBQ6 whole entry, looked up): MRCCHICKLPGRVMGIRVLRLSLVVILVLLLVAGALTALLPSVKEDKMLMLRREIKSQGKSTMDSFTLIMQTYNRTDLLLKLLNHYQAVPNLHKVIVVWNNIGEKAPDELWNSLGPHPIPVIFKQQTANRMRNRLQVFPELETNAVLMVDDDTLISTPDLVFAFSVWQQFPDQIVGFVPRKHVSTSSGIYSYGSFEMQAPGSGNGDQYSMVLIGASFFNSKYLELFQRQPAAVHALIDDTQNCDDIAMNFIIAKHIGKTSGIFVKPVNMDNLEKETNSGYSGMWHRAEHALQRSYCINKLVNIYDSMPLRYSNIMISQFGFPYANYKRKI
Sequence of UniProt O60911 (O60911 whole entry, looked up): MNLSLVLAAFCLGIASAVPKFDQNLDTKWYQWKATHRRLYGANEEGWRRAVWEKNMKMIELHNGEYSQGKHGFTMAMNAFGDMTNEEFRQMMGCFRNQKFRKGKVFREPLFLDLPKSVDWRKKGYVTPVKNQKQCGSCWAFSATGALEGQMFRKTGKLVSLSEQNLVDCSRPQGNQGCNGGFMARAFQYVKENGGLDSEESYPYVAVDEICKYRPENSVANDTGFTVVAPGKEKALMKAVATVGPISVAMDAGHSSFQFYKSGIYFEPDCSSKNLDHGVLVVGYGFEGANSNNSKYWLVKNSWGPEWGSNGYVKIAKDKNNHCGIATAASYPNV
Sequence of UniProt P17844 (P17844 whole entry, looked up): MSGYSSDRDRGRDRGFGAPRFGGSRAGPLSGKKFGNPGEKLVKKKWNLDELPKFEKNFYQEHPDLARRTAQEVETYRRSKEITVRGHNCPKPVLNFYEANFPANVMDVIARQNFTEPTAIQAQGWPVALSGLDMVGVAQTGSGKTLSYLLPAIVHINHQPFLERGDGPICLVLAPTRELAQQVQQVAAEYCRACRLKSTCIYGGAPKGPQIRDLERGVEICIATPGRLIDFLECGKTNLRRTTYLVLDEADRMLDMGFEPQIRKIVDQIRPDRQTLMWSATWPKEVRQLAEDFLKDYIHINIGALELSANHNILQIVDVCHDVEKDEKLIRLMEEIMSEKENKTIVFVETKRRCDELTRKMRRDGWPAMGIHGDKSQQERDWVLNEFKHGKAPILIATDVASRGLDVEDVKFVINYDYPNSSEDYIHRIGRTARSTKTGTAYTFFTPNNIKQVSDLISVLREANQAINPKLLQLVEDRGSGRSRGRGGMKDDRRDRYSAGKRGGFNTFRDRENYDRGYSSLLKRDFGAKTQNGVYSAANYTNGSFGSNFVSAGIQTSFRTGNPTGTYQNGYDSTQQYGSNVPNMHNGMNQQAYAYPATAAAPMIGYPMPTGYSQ
Sequence of UniProt Q9NXF7 (Q9NXF7 whole entry, looked up): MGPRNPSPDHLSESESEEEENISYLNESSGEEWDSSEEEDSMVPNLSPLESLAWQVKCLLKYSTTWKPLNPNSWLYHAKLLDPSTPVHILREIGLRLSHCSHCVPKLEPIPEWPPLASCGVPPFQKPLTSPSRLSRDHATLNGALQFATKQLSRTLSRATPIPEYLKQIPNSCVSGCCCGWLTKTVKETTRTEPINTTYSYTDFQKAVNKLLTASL
Sequence of UniProt Q5VYK3 (Q5VYK3 whole entry, looked up): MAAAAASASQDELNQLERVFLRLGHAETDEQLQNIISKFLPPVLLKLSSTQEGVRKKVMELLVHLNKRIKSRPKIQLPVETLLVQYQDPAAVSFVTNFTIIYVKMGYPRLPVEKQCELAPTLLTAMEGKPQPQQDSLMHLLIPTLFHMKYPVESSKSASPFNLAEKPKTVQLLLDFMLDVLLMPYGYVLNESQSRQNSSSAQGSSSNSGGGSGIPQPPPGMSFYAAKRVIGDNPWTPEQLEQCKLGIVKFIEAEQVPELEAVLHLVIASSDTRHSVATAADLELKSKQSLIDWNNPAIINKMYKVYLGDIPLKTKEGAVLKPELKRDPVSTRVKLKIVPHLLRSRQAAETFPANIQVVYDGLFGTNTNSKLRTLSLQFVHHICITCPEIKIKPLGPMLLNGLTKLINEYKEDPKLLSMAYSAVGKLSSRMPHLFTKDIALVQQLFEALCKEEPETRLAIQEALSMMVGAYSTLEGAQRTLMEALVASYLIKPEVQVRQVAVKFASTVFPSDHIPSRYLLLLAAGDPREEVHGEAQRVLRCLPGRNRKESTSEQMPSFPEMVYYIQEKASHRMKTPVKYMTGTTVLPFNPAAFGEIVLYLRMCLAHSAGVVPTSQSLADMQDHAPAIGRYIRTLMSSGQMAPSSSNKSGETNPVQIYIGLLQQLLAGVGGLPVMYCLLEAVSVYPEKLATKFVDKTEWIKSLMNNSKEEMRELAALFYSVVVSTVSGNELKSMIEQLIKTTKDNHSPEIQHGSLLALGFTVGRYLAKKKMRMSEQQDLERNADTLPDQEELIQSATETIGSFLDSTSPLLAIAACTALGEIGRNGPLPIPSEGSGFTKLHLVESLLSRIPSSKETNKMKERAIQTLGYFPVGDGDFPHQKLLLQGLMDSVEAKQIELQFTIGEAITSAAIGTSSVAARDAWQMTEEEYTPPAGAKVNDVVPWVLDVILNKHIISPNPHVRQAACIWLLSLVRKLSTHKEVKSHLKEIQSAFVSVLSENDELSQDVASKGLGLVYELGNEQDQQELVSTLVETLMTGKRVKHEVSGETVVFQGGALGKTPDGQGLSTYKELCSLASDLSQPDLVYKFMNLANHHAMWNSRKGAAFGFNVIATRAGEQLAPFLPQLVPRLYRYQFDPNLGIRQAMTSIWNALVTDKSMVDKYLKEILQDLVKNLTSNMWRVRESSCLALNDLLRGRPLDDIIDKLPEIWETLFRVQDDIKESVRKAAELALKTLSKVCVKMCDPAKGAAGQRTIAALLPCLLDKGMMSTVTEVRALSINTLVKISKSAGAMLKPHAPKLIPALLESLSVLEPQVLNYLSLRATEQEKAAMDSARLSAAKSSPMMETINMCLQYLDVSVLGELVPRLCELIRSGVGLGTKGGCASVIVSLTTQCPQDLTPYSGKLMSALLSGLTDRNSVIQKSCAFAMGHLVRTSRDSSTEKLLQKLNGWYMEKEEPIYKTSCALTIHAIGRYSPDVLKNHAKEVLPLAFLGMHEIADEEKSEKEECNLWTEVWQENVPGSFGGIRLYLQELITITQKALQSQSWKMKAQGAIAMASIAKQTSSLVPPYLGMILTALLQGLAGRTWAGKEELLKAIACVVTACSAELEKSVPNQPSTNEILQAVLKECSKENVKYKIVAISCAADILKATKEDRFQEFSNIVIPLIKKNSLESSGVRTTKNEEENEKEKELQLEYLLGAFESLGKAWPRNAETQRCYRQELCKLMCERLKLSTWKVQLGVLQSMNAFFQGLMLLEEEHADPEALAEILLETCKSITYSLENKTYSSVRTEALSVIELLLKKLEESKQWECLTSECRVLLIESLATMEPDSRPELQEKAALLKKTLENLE

With DDX5 (UniProt P17844), the log2 fold change was -0.061 in test [1]; 0.008 in test [2]; 0.067 in test [3]; -0.027 in test [4]; 0.038 in test [5].

Consider ECPAS (UniProt Q5VYK3), for which the log2 fold change is -0.127 in test [1]; 0.047 in test [2]; 0.112 in test [3]; -0.032 in test [4]; -0.01 in test [5].

In the case of DCAF16 (UniProt Q9NXF7), the log2 fold change in test [1] was 0.06; in test [2], 0.056; in test [3], 0.079; in test [4], 0.032; in test [5] it was -0.032.

Turning to CTSV (UniProt O60911), the log2 fold change was -0.02 in test [1]; -0.087 in test [2]; 0.021 in test [3]; -0.065 in test [4]; 0.005 in test [5].

Consider EXTL2 (UniProt Q9UBQ6), for which the log2 fold change was 0.028 in test [1]; 0.106 in test [2]; 0.003 in test [3]; 0.316 (active) in test [4]; -0.211 in test [5].

Regarding DOLPP1 (UniProt Q86YN1), the log2 fold change in test [1] is -0.028; in test [2], 0.02; in test [3], -0.107; in test [4] it was 0.062; in test [5], 0.153.

For the target EZH2 isoform 2 (UniProt Q15910), the log2 fold change was 0.023 in test [1]; -0.056 in test [2]; -0.14 in test [3]; 0.016 in test [4]; -0.034 in test [5].

As for EED, A0A5F9ZI63, the log2 fold change is 0.002 in test [1]; 0.011 in test [2]; 0.03 in test [3]; -0.029 in test [4]; -0.006 in test [5].

Consider DNAH10 (UniProt Q8IVF4), for which the log2 fold change in test [1] is 0.09; in test [2], 0.103; in test [3], 0.062; in test [4], -0.131; in test [5] it was 0.031.

The record behind these values is the supplement of paper PMC10849652.
